The whole screen tested about 320,000 compounds, of which about 2,100 (0.66%) were called active. Not shown: some 53% with an inconclusive outcome. The call rests on the fitted dose curve; in most records, active means well fitted inhibition curve with a large enough effect in the signal ratio, with a control signal flat (not every such curve was filed as active); inconclusive means small, poorly fitted or top-dose-only effect, or effect the other way, or a change in a side signal; inactive means flat fitted curve, though single readings scatter; the % refers to the signal ratio. The entries come from a sample that favours actives as a whole.
Test: qHTS Assay for Lipid Storage Modulators in Drosophila S3 Cells;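 on cell number change: cells counted by Cell Tracker Red CMTPX staining in the red channel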; on lipid storage change, negative = inhibition: on the % scale 0 is the no-effect control and ±100 the full control effect
Settings: BODIPY lipid droplet fluorescence, 18-24 h, cells fed with added oleic acid; cell number change: measured here: cell count max response; series mostly up to 46.1 µM; lipid storage change, negative = inhibition: at the top concentration
Method in brief: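 Laser-scanning cytometry quantifies lipid droplet accumulation (500–530 nm total intensity; droplet/cell object ratio) in oleic acid-fed (400 uM added) Drosophila S3 cells treated with a concentration series. 20 uM Triacsin C defined 100% inhibition.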
Potency means the concentration at half of the fitted maximal effect.

SMILES	outcome	cell number change [%]	lipid storage change, negative = inhibition	Potency
CCN(CC)c1ccc(/C=N/Nc2ccccc2)c(O)c1		-10.7	6.59% (inactive)	
CCCNC(=O)C1CCC(CNS(=O)(=O)c2cccc3nsnc23)CC1 (stereo not drawn)			-7.4% (inactive)	
COCCCN(C(=O)c1ccccc1)c1nc(-c2ccc(OC)cc2)cs1		5.82		9.2 µM (active)
CCOc1ccc(NC(=O)CSc2nnc(CNC(=O)c3ccco3)o2)cc1		12.8	4.79% (inactive)	
CC1Oc2ccccc2C=C1/C=N/NC(=O)[C@@H](C)NC(=O)OC(C)(C)C (stereo partly drawn)		8.38	5.39% (inactive)	
CC(=O)c1nn(-c2cccc(Br)c2)cc1C(=O)c1ccccc1		-13.8	18.9% (inactive)	
CCC(C)C1NC(=S)N(Cc2ccccc2)C1=O (stereo not drawn)		-14.7	4.29% (inactive)	
CC(C)Oc1cccc(C(=O)C2CCCN(C(=O)c3csnn3)C2)c1 (stereo not drawn)		3.1	-2.76% (inactive)	
CC(C)(C)NC(=O)/C=C/c1cccc(C(F)(F)F)c1		-3.06	23.9% (inactive)	
CCc1ccc(/C=C2\SC(=S)N(CCC(=O)NC3=NCCS3)C2=O)cc1			-19.7% (inactive)	
O=C(CNc1cccc(S(=O)(=O)N2CCCCCC2)c1)Nc1cccc([N+](=O)[O-])c1		20.3		20.6 µM (active)
Cc1ccc(S(=O)(=O)N2CCN(C(=O)CN3CCCSc4ccccc43)CC2)cc1		6.28	14.9% (inactive)	
O=C(CCS(=O)(=O)c1ccccc1)Nc1nc2cc3c(cc2s1)OCO3		-2.46	10.2% (inactive)	
COc1ccc(C(=O)NCCCCNC(=O)c2ccc(OC)c(OC)c2)cc1OC		11.4	17.3% (inactive)	
Cc1ccc(CNC(=O)[C@H](Cc2ccccc2)NC(=O)c2ccco2)cc1	inactive	9.45		
Cc1nnc(SCc2ccon2)n1-c1ccccc1		-2.33	-0.985% (inactive)	
COc1ccc(NS(=O)(=O)c2ccc3oc(=O)ccc3c2)cc1		-11.6	-5.71% (inactive)	
Cc1csc(NC(=O)CSc2nc3ccccc3c3c2CCCC3)n1		1.26	-3.82% (inactive)	
CC1(C(=O)NCc2ccc(Cl)c(Cl)c2)Oc2cccnc2NC1=O (stereo not drawn)	inactive			
Cc1cc(NS(=O)(=O)c2ccc(NC(=O)CSc3nc4ncccc4[nH]3)cc2)nc(C)n1		-9.17	-7.33% (inactive)	
CCCn1c(=N)c(C(=O)NC2CCCC2)cc2c(=O)n3cccc(C)c3nc21		-9.76	-0.957% (inactive)	
O=C(CCCN1C(=O)/C(=C/c2cccs2)SC1=S)NNC(=O)c1ccccc1O		-24.1		6.51 µM (active)
Cc1nnc2c(NC3CCCC3)nc3ccccc3n12	inactive	9.22		
COc1ccccc1NC(=O)C1=C(C)Nc2nnnn2C1c1cc(Br)ccc1OC (stereo not drawn)		1.78	-8.87% (inactive)	

SMILES	outcome	cell number change [%]	lipid storage change, negative = inhibition	Potency
CCCn1c(/C=N/Nc2nc3ccccc3[nH]2)nc2ccccc21		-13.7		13 µM (active)
Cc1ccc(C(=O)NC(Cc2c[nH]c3ccccc23)C(=O)O)cc1 (stereo not drawn)		8.72		16.4 µM (active)
O=C(O)c1c(-n2cccc2)sc2c1CCCC2		1.31	11.6% (inactive)	
Cc1cc(C)n2c(SCC(C)C)nnc2n1	inactive	-0.577		
Cc1c(C(=O)NCC2CCCO2)oc2ccc(S(=O)(=O)N3CCCC3)cc12 (stereo not drawn)		-3.78	-9.13% (inactive)	
CCn1c(SCC(=O)c2ccccc2)nc2c(c1=O)SC(C)C2 (stereo not drawn)	inactive			
Cc1ccsc1/C=N/n1cnnc1		4.23	-1.09% (inactive)	
O=S(=O)(c1ccccc1)n1ccc2ccccc21		-15.8	14.7% (inactive)	
O=C(CN(Cc1ccc(F)cc1)S(=O)(=O)c1ccccc1)N1CCCCC1		-14.4	15.8% (inactive)	
O=C(Nc1ccc(Cl)c(Cl)c1)OCCNC(=O)c1ccncc1		19.3	6.78% (inactive)	
CCc1ccccc1Nc1nc(N)nc(COC(=O)CCS(=O)(=O)c2ccccc2)n1	inactive			
CCC(C)[C@H](NC(=O)NCCCN1CCOCC1)C(=O)OC (stereo partly drawn)		4.55	-7.03% (inactive)	
Cc1sc(NC(=O)c2ccco2)c(C(c2cccnc2)N2CCCC2)c1C (stereo not drawn)		-20.2	-15.8% (inactive)	
CCCCCCSc1cccc(-c2nc3cc(C)ccn3c2NC2CCCCC2)c1		-11.8	-7.42% (inactive)	
COc1ccc(NC(=O)CN(C)C(=O)CSCc2ccc(C)cc2)cc1		-11		10.3 µM (active)
Cc1ccc(Nc2nc(-c3ccncc3)nc3ccccc23)cc1		-7.93	6.48% (inactive)	
CC[C@H](C)NC(=O)CCCCCn1c(=S)[nH]c2c([nH]c3ccc(OC)cc32)c1=O		-11.2	-12.6% (inactive)	
CC(C)c1ccc(/C=N/NC(=O)C2CCCC2)cc1		-28.7		3.26 µM (active)
C/C(=N\NC(=O)c1ccc(F)cc1)c1cccc(NC(=O)c2cccc(F)c2)c1		11.9	-24.1% (inactive)	
O=C(Nc1ccccc1F)Nc1ccc([N+](=O)[O-])cc1Cl	inactive	6.06		
Cc1cc(C)cc(OCC(=O)OCC(=O)NCc2cccs2)c1		-3.19	-2.88% (inactive)	
Cc1cccc(NC(=O)CSc2nc3[nH]ncc3c(=O)[nH]2)c1C		6.95	18% (inactive)	
C=CCn1c(C)cc(C(=O)COC(=O)c2ccc(N)c([N+](=O)[O-])c2)c1C		5.39	13.4% (inactive)	
CSCc1ccc(C(=O)NC2CC(C)(C)Cc3c2cnn3-c2ccc(F)cc2)o1 (stereo not drawn)		-25.2		25.9 µM (active)

SMILES	outcome	cell number change [%]	lipid storage change, negative = inhibition	Potency
CCc1nc2oc3ccccc3c(=O)c2c(=O)n1CCOC		14.4	-1.96% [at 9.22 µM] (inactive)	
COc1ccccc1CN1CC(C(=O)N(CCO)Cc2cccs2)CCC1=O (stereo not drawn)		1.74	8.22% (inactive)	
COc1ccc(CNC(=O)CN2C(=O)NC(C)(c3ccc(C(C)(C)C)cc3)C2=O)cc1 (stereo not drawn)		5.69	2.76% (inactive)	
Cn1cc(C=O)c2cc(F)ccc21			0.791% (inactive)	
O=C(Nc1ccc(OC(F)F)cc1)c1ccccn1		7.91	7.36% (inactive)	
Cc1c(C(N)=O)sc2ncn(CC(=O)N(C)C3CCCCC3)c(=O)c12		7.26	-24.6% (inactive)	
Cc1ccc(Nc2ccccc2)nn1		17	5.52% (inactive)	
O=C(O)c1ccc(CNC(=O)c2ccc(S(=O)(=O)N3CCCCC3)cc2)cc1		-13.8	18.3% (inactive)	
COc1cc(/C=C(\C#N)C(=O)NCc2cccs2)ccc1O		-0.911	-8.42% (inactive)	
Cc1ccc(/C=C2\Oc3cc(OC(=O)N4CCOCC4)ccc3C2=O)cc1		0.311	2.13% (inactive)	
Cc1ccc(NC(=O)c2ccccc2NS(=O)(=O)c2ccc(Cl)s2)cc1S(=O)(=O)N1CCOCC1		11.6	9.85% (inactive)	
CCS(=O)(=O)N1Cc2ccccc2CC1C(=O)NC(C)C12CC3CC(CC(C3)C1)C2 (stereo not drawn)		-29.2		23.1 µM (active)
COc1ccc(Cc2noc(CN3CCN(Cc4csc(C)n4)CC3)n2)cc1OC	inactive	3.13		
COc1cccc(CNC(=O)CCn2c(=O)c3cccn3c3cccnc32)c1		1.83	-26% (inactive)	
O=C(Nc1ccc(S(=O)(=O)N2CCCC2)cc1)c1ccc(CN2CCOCC2)cc1		0.801	-12.9% (inactive)	
O=S(=O)(Nc1ccc(Cc2ccncc2)cc1)c1ccc(Cl)cc1		4.35	5.23% (inactive)	
Cc1ccc(C(=O)c2oc3nc(C)cc(C)c3c2N)cc1		-19	-5.18% (inactive)	
Cc1cc(C(=O)CN2C(=O)C(=O)N(Cc3ccccc3)C2=O)c(C)n1Cc1ccc(F)cc1		-8.57	18.7% (inactive)	
COc1cc(CN2CCSCC2)cc(OC)c1OC		-0.391	6.26% (inactive)	
O=C(Sc1cccc2cccnc12)c1ccccc1Br		4.44		7.31 µM (active)
O=C(Nc1ccc(Cl)cc1)C1CCCC1		-15.4	-22.6% (inactive)	
COc1ccccc1CN1CC(C(=O)NC2CCOCC2)CCC1=O (stereo not drawn)		0.697	-8.12% (inactive)	
O=C(CSc1ccc(Cl)cc1)Nn1cnnc1		7.58		16.4 µM (active)
Cc1ccc(S(=O)(=O)C2(C(=O)NC3CCCCC3C)CC2)cc1 (stereo not drawn)		-11.4	-7.07% (inactive)	

SMILES	outcome	cell number change [%]	lipid storage change, negative = inhibition	Potency
COc1ccccc1NC(=O)CN1CCOCC1		25.4	20.9% (inactive)	
COc1ccc2c(CCNC(N)=S)c[nH]c2c1		9.98	2.34% (inactive)	
COc1ccc(CCNc2ncnc3sc(C)cc23)cc1OC		-27		4.11 µM (active)
CN(C)c1ccc(/C=C/C(=O)c2ccccc2O)cc1	inactive			
COC(=O)c1ccc(-c2ccc(/C=N/N3C(=O)C4C5C=CC(CC5)C4C3=O)o2)cc1 (stereo not drawn)		10.1	-0.618% (inactive)	
Cc1ccccc1C(=O)Nc1nnc(SCC(=O)NCc2ccco2)s1	inactive	-7.23		
CCC(Sc1nc(N)cc(N)n1)C(=O)O (stereo not drawn)		-9.76		20.6 µM (active)
C=CCNC(=O)c1ccc(Sc2ccc(C)cc2)c([N+](=O)[O-])c1		-8.5	-20% (inactive)	
COC(=O)C1=C(C)C(c2cccs2)NC(=O)N1C (stereo not drawn)		10.6	2.46% (inactive)	
CCSc1nsc(NC(=O)Nc2ccc(F)cc2F)n1	inactive			
CCn1c2ccc(C)cc2c2nc3cc(C(=O)O)ccc3nc21	inactive	-5.53		
O=C(NCC1OCCCN1S(=O)(=O)c1cc(F)ccc1F)C(=O)NC1CCCCCC1 (stereo not drawn)		3.2		4.61 µM (active)
COc1cccc(NC(=O)Nc2ccc3c(c2)nc(C)n3C)c1		-12.3	1.42% (inactive)	
Cc1[nH]c(C)c(S(=O)(=O)NCCc2ccccc2)c1C(=O)N1CCCCC1		-13.9		11.6 µM (active)
CCOC(=O)C(C)(C)N(Cc1ccccc1C)S(=O)(=O)c1ccc(Cl)c([N+](=O)[O-])c1		-1.56	-15.8% (inactive)	
O=C(CSc1cn(Cc2cccc(F)c2)c2ccccc12)NCc1ccc(F)cc1		3.63	17% (inactive)	
CCCc1c(O)c2ccccc2[nH]c1=O		3.83	17.1% (inactive)	
COc1ccc(CC(=O)OCC(=O)N2N=C(c3ccccc3)CC2c2ccc(OC)cc2)cc1 (stereo not drawn)		9.3	6.9% (inactive)	
Cc1cc(Cl)c2oc(C(=O)N(C)CCCCN3CCOCC3)c(C)c2c1		-10.7		1.3 µM (active)
NC1=NC(=O)/C(=C/c2cccs2)S1		-5.63	15.7% (inactive)	
Cc1ccc(OCC(=O)N2CCN(C(=O)Cc3ccccc3)CC2)cc1		24.1	9.56% (inactive)	
